# High-throughput results deposited in PubChem BioAssay by National Center for Advancing Translational Sciences (NCATS).
# In the library only some 1.3% were active in any assay of this set; here they are far more common.
# RE007 growth inh = less growth of the S. pombe RE007 Vpr strain; Potency, µM (top dose mostly 92.2 µM), for inactives: top-dose activity change, negative = less growth, actives largely listed as inhibitors; S. pombe RE007 Vpr strain, BacTiter-Glo ATP luminescence, 24 h; AID 651644; 360,000 compounds, 0.21% hits; active = well fitted falling curve with a large enough effect; inconclusive = small, poorly fitted or top-dose-only effect; inactive = no such curve, though single readings can be large or run the other way; also: nearly all actives have a fitted effect of over 50% in size
#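 Fission yeast RE007 carrying one integrated HIV-1 vpr copy, seeded at OD 0.01 in PMG+AL medium with 23 nL pinned compound. Grown 24 h at 30 degrees; viability read by BacTiter-Glo luminescence after 5 min.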
# VACV mCherry inh = inhibitors of vaccinia virus infection (mCherry reporter signal) | Vaccinia virus mCherry reporter infection, fluorescence | Potency, µM (doses to about 36.5 µM), for inactives: top-dose activity change, negative = inhibition, hits mostly inhibitors | 310,000 compounds, 0.63% hits; calls by dose curve; tested in A549 cells; also: nearly all actives have a fitted effect of over 35% in size
# LmPK inh = inhibitors of Leishmania mexicana pyruvate kinase; 290,000 compounds, 0.37% hits; purified LmPK, Kinase-Glo ATP luminescence, 1 h; Q27686; Potency, µM (highest dose often 57.5 µM), for the others: top-dose activity change, negative = inhibition, hits mostly inhibitors; AID 1721
# Target sequence (Q27686 whole entry, looked up): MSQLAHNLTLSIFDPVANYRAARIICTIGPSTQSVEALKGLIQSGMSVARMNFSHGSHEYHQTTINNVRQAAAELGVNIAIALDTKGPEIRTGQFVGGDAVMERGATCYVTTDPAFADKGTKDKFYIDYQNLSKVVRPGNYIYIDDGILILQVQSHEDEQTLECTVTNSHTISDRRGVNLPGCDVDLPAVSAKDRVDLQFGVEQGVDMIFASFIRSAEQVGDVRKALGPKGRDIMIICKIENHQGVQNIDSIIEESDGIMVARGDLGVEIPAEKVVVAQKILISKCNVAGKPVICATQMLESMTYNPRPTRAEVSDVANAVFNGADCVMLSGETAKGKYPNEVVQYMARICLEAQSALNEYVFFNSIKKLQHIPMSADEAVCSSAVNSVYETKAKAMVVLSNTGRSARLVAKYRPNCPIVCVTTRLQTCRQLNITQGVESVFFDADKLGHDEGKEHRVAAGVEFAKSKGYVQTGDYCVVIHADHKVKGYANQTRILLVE
#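 Purified LmPK (0.1 nM) converted ADP (0.1 mM) to ATP with PEP (0.5 mM) in imidazole buffer pH 7.2 with KCl and MgCl2, 1 h at room temperature. ATP was read by Kinase-Glo luminescence; data normalized to uninhibited and no-enzyme controls.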
# VACV Venus inh = vaccinia inhibition (Venus reporter) | Vaccinia virus Venus reporter expression, fluorescence | 330,000 compounds, 0.46% hits | Potency, µM (titrated, usually from 36.5 µM), without a hit: top-dose activity change, negative = inhibition, most hits filed as inhibitors; calls by dose curve; tested in A549 cells; also: nearly all actives have a fitted effect of over 30% in size
# Tb PYK inh = blocks Trypanosoma brucei pyruvate kinase; Potency, µM (titrated, usually from 76.8 µM), without a hit: at the top dose activity, negative = inhibition, most hits filed as inhibitors; Q57TT1; AID 624173; 410,000 compounds, 0.12% hits; TbPYK enzyme, Kinase-Glo Plus ATP luminescence, 45 min; also: nearly all actives have a fitted effect of over 50% in size
#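 Readout: single end-point luminescence (Kinase-Glo Plus, 10 min). Reaction conditions were TbPYK/substrate plus 130 uM ADP, 45 min at RT, pH 7.2 TEA buffer. No-enzyme wells served as controls, and data were normalized before concentration-response fitting.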
# AMA1 RON2 block = disrupts binding of P. falciparum AMA1 to RON2. AlphaScreen AMA1-biotinylated RON2 peptide binding. Potency, µM (doses to about 58.2 µM), for inactives: at the highest dose activity change, negative = inhibition, hits mostly inhibitors. 360,000 compounds, 0.2% hits. AID 720542;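 also: 0% = vehicle wells and -100% = peptide control; nearly all actives have a fitted effect of over 45% in size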
#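 AMA1 (3D7) with his tag at 25 nM final met compounds first, then biotinylated RON2 peptide at 25 nM; detection used donor plus acceptor beads, 10 µg/mL apiece, read by AlphaScreen after 30 min at room temperature.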
# Active calls of the source: *; i = inactive; u = inconclusive; x = not tested or not shown; [ ] = remark or other dose. Unless noted, calls follow the shape of the dose curve; as a rule, active = well fitted curve in the direction sought with a large enough effect; inconclusive = small, poorly fitted or top-dose-only effect, or another doubt; inactive = no such curve, though single readings can be large; an effect the other way counts as inactive or inconclusive. Unless noted, % is scaled to controls: 0 for no effect and ±100 for the full control effect; potency is read from the fitted curve at half-maximal effect.
SMILES,RE007 growth inh,VACV mCherry inh,LmPK inh,VACV Venus inh,Tb PYK inh,AMA1 RON2 block
CC(=O)N1CCC[C@H]1C(=O)N1CCc2c(cnc(C)c2CNC(=O)/C=C/c2cccs2)C1,x,-2.6%,x,2.6%,x,x
CCCC(=O)N1CCN(c2ccc(NC(=O)c3ccc([N+](=O)[O-])o3)cc2Cl)CC1,u,10µM*,-5.2%,u,1.2%,-5.0%
S=c1[nH]nc(-c2cccnc2)n1-c1ccccc1,-8.8%,-7.8%,-24.8%,-13.6%,u,-2.5%
COC(=O)c1c[nH]c2c1-c1cc(C(=O)OCc3ccccc3)n(S(=O)(=O)c3ccc(C)cc3)c1C(=O)C2=O,-7.6%,u,x,2.24µM*,-2.8%,-7.7%
COc1ccc(-c2nc3cc(F)ccc3cc2CN(C(=O)c2ccc3c(c2)OCO3)C2CC2)cc1,x,-0.2%,x,-5.1%,x,x
O=C1c2ccccc2C(=O)c2c1ccc(O)c2O,u,-15.4%,x,3.5%,-21.2%,0.0%
Cc1ccc(C(=O)c2cc(C)sc2NC(=O)CN2CCN(C(=O)c3ccco3)CC2)cc1,12.4%,11.2µM*,-1.5%,u,4.5%,-23.6%
COc1cc(-c2nnc(NC(=O)CCS(=O)(=O)c3ccc(F)cc3)o2)cc(OC)c1OC,12.3%,u,x,u,-0.4%,39.1%
COc1ccc(C(=O)Nc2ccccc2C(=O)N/N=C/c2ccncc2)cc1OC,8.91µM*,-7.7%,14.1µM*,-5.1%,-28.9%,1.7%
CC(C)c1ccc(N2C(=O)CC(Sc3ncn[nH]3)C2=O)cc1 (centres undefined),56.2µM*,-7.1%,1.6%,-0.8%,-18.0%,-14.8%
CC(C)c1nc(C(=O)N2CCOc3ccc(CN4CCN(c5ccccn5)CC4)cc3C2)cs1,x,-3.2%,x,-26.3%,x,x
CCCOc1cccc(C(=O)Nc2cccnc2)c1,1.0%,14.1µM*,1.6%,-12.5%,-4.7%,-3.8%
O=C(NC(NC(=S)Nc1ccccc1Cl)C(Cl)(Cl)Cl)c1cccc(Cl)c1 (centres undefined),13.1%,12.6µM*,0.3%,u,-9.6%,1.3%
CN(C)c1nc2cc3c(cc2cc1CN(CC1CCCO1)C(=O)c1cccc(F)c1)OCO3 (centres undefined),x,-9.9%,x,3.4%,x,x
O=C1c2ccccc2S(=O)(=O)c2cc(C(=O)N3CCC(C(=O)N4CCCCC4)CC3)ccc21,6.2%,u,x,1.41µM*,-16.9%,5.3%
COc1ccc(OC)c(-c2cc(Cl)c3c(c2)CC(CNC(=O)[C@@H]2CCCN2C(C)=O)O3)c1 (some centres undefined),x,-4.3%,x,7.1%,x,x
CC(=NNc1nc2ccccc2s1)c1ncccn1,u,1µM*,x,19.2%,2.3%,u
CN1CCN(CC(=O)N2CCn3c4c(c5cc(C6CCCCC6)ccc53)CCCC42)CC1 (centres undefined),u,11.2µM*,-8.0%,u,-6.1%,u
CC(=O)N1CCc2cc([N+](=O)[O-])ccc21,15.8%,i,x,-9.3%,4.0%,-13.6%
NC(=O)c1ccnc2c(O)cccc12,x,x,x,x,-3.0%,x
COCCN1CCN(C(=O)c2cnn(-c3nccc(-c4ccccc4OC)n3)c2-c2ccco2)CC1,x,-13.4%,x,20.0%,x,x
CNC(=S)N(Cc1ccc(OC)cc1)C1CC(=O)N(c2ccc(Cl)cc2)C1=O (centres undefined),x,-14.9%,2.5%,-24.0%,-11.8%,u
COc1ccc(CC2NCCC3(O)CCCCC23)cc1 (centres undefined),16.6%,x,9.8%,x,-0.5%,1.0%
NCCCn1c(C(=O)c2ccc(Cl)cc2)c2ccc([N+](=O)[O-])cc2[n+]1[O-],-19.3%,7.08µM*,x,u,0.2%,-8.7%
CCOC(=O)N1CCN(C(=O)CSc2nnc(-c3cc(OC)cc(OC)c3)o2)CC1,2.8%,x,-3.1%,u,-14.2%,12.3%
SMILES,RE007 growth inh,VACV mCherry inh,LmPK inh,VACV Venus inh,Tb PYK inh,AMA1 RON2 block
CC(C)(C)C(=O)NCC12C=CC(O1)C1C(=O)N(c3ccccc3)C(=O)C12 (centres undefined),8.91µM*,-1.8%,10.8%,-3.2%,u,-1.7%
COC(=O)c1ccc(-n2c(C)cc(C(=O)CCl)c2C)cc1,25.1µM*,x,0.3%,x,-1.4%,-13.4%
CCOc1ccc(Nc2cc(C)nc(N3CCOCC3)n2)cc1,2.4%,x,-3.0%,-13.6%,-4.6%,0.0%
O=C(O)CCCNc1cc(N2CCN(C(=O)c3ccco3)CC2)c2noc3c2c1C(=O)c1ccccc1-3,-6.3%,i,-18.7%,299.5%,-4.2%,-27.1%
O=C(Nc1ccc2oc(-c3ccncc3)nc2c1)c1ccc([N+](=O)[O-])o1,-22.2%,10µM*,11.1%,u,0.0%,-21.5%
NC(=S)N/N=C/c1ccc2ccccc2c1,3.4%,0.355µM*,2.8%,1µM*,-18.4%,24.9%
C/C(CC(C)(C)C1CCCCC1)=N\NC(N)=S,-29.9%,11.2µM*,0.7%,17.8µM*,3.1%,-0.6%
COc1ccc(C(=O)Cn2c(NCCCO)nc3ccccc32)cc1,1.8%,-21.4%,x,-0.8%,-2.4%,2.7%
CCOc1ccc(NCc2nnc(SCC(=O)Nc3nc(-c4ccccc4)cs3)n2-c2ccccc2)cc1,-4.3%,11.2µM*,-0.1%,u,-6.0%,-4.9%
CC1(C)CC(=O)C(C2C3=C(CC(C)(C)CC3=O)Oc3ccccc32)C(=O)C1 (centres undefined),-19.5%,u,3.2%,-21.8%,-13.8%,0.7%
CC(C)NC(=O)c1cn([C@H]2CC[C@@H](NC(=O)/C=C/c3cccs3)CC2)nn1,x,-0.5%,x,-17.4%,x,x
CC(C)[C@H](N)C(=O)N[C@H]1CCC2C3CC=C4C[C@@H](O)CC[C@]4(C)C3CC[C@@]21C (some centres undefined),9.1%,u,x,12.6µM*,3.8%,-6.3%
CCOc1ccc(N(C)Cc2cc(=O)oc3ccc(OCC)cc23)cc1,41.1%,-9.8%,-0.8%,-28.8%,0.9%,25.1µM*
N[C@@H](C(=O)N[C@H]1C(=O)N2C(C(=O)O)=C(Cl)CC[C@H]12)c1ccccc1,x,x,x,x,3.3%,x
CCN(C(=O)COC(=O)CCOc1cc(C)ccc1C)c1c(N)n(Cc2ccccc2)c(=O)[nH]c1=O,1.7%,x,x,x,-1.4%,-4.1%
COc1cccc(C(=O)Nc2cccc(OCC(=O)O)c2)c1,-11.0%,x,35.5µM*,x,-18.7%,3.0%
Cc1ncc2c(c1CNC(=O)c1ccc3c(c1)OCO3)CCN(C(=O)c1noc3c1CCCC3)C2,x,-7.4%,x,-3.9%,x,x
COc1cc(OC)cc(-c2nnc(NC(=O)CCS(=O)(=O)c3ccc(F)cc3)o2)c1,0.5%,5.62µM*,x,7.94µM*,0.7%,91.5%
Cc1cc(C)cc(N2C(=O)C=CC2=O)c1,3.16µM*,i,x,-8.3%,12.6µM*,4.2%
O=C(/C=C\Nc1ccc2c(c1)OCO2)c1ccccn1,-19.7%,-17.5%,3.55µM*,-11.6%,-22.6%,-0.6%
CCCCNc1c(-c2ccc(OC)c(Sc3ccc(OC)cc3)c2)nc2cnccn12,0.6%,-17.0%,x,-25.6%,0.2%,5.6%
